Source: PubChem BioAssay
Compounds with a hit are over-represented: about 2.3% of the library has one in this group of screens.
Tau FP inhib: qHTS for Inhibitors of Tau Fibril Formation, Fluorescence Polarization. K18 P301L tau heparin fibrillization, Alexa594 FP, 6 h. Potency, µM (highest dose often 57.7 µM), usual class: inhibitors. actives 0.39% (n = 280,000). AID 1468, 2008; also: nearly all actives have a fitted effect of over 55% in size
Target sequence (P10636 561-689 P618L limits assumed): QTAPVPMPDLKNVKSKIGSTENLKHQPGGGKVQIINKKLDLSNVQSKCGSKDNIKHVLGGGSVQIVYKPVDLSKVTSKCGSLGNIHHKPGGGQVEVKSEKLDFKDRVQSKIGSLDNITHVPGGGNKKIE
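FP of Alexa 594-tau after heparin (20 uM) induction. Substrate: human K18 P301L, 15 uM unlabeled, 0.24 uM labeled. Buffer 100 mM sodium acetate pH 7. 6 hr, 37 C.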
Tau fluor cs: Counterscreen qHTS for Inhibitors of Tau Fibril Formation, Fluorescence Polarization; tau K18 P301L Alexa594 fluorescence, heparin fibrillization; Potency, µM (top dose mostly 57.7 µM); actives 0.93% (n = 280,000); also: nearly all actives have a fitted effect of over 55% in size
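Human K18 P301L tau (15 uM unlabeled plus 0.24 uM Alexa 594-labeled, final) in 100 mM sodium acetate pH 7 was mixed with compound and 20 uM heparin and incubated 6 hr at 37 C.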
FBPA coupling cs: qHTS Assay for Inhibitors of Fructose-1,6-bisphosphate Aldolase from Giardia Lamblia: Coupling assay counterscreen; coupling enzyme system counterscreen, AmpLite Red fluorescence; activity change, negative = inhibition, % at 58.2 µM, hits read low; actives 0.67% (n = 290,000); AID 2472, 2010; in the data active = activity change below about -30%
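Compounds tested against the coupling enzymes alone at 57.5 uM final; readout was AmpLite Red fluorescence (525/598 nm) after 20 min at RT.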
Tau ThT inhib: qHTS for Inhibitors of Tau Fibril Formation, Thioflavin T Binding. Microtubule-associated protein tau (Homo sapiens), P10636. recombinant tau K18 P301L (four-repeat tau fragment), heparin-induced fibrillization, ThT fluorescence. Potency, µM (highest dose often 57.4 µM), usual class: inhibitors. actives 2.1% (n = 270,000). AID 1460, 2008; also: nearly all actives have a fitted effect of over 55% in size
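In this qHTS, human K18 P301L tau is incubated with compound and heparin for 6 hr at 37 C, and Thioflavin T fluorescence then reports fibril load.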
USP1-UAF1 inh: Inhibitors of USP1/UAF1: Primary Screen; actives 0.23% (n = 390,000); Potency, µM (doses to about 57.1 µM), most hits filed as inhibitors; recombinant USP1/UAF1, Ub-Rhodamine cleavage fluorescence; Ubiquitin carboxyl-terminal hydrolase 1 (Homo sapiens), O94782; AID 743255, 2014; also: nearly all actives have a fitted effect of over 60% in size
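1 nM enzyme complex + cpd, 15 min RT; start with Ub-Rho 150nM final; kinetic fluorescence ex 480/em 540, 6 reads q60 s. Buffer 50mM HEPES pH 7.8, 0.5mM EDTA, 0.1 mg/ml BSA, 1mM TCEP, 0.01% Tween-20.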
Numbers stand for hits; n = inactive; u = inconclusive; x = not tested or not shown; ! = not confirmed by another sample; [ ] = dose if it differs, or a comment. Unless noted, calls follow the shape of the dose curve; as a rule, active = well fitted curve in the direction sought with a large enough effect; inconclusive = small, poorly fitted or top-dose-only effect, or another doubt; inactive = no such curve, though single readings can be large; an effect the other way counts as inactive or inconclusive.

SMILES	Tau FP inhib	Tau fluor cs	FBPA coupling cs	Tau ThT inhib	USP1-UAF1 inh
S=C(NC1CCCCC1)N1CCN(c2ccccn2)CC1	n	n	-41	n	n
CCOC(=O)C1CCCN(c2ccc(NC(=O)c3snc4c(=O)[nH]cnc34)cc2)C1 (configuration not stated)	n	n	n	2.8µM	n
Cc1ccc(NC(=O)Cn2cc(S(=O)(=O)N3CCN(c4ccccc4F)CC3)c3ccccc3c2=O)cc1F	14µM	n	x	n	u
Nc1c(S(=O)(=O)O)cc(Nc2ccc(Cl)cc2)c2c1C(=O)c1ccccc1C2=O	x	x	n	x	x
O=C(O)c1cccc(Cn2c(Cl)c(/C=N/NC(=O)c3ccc(O)cc3)sc2=O)c1	n	n	n	x	n
O=C(N/N=C/c1c[nH]c2ccc(Br)cc12)c1ccc2c(c1)OCO2	u	18µM[quencher]	n	u	n
O=C(Nc1ccc(F)cc1F)Nc1ccc(F)cc1F	n	n	n	n	n
CCOc1ccc(-c2nc(SCC(=O)Nc3cc(F)ccc3F)n3[nH]c(=O)cc3n2)cc1	n	n	x	n	n
COc1ccccc1NC(=O)CN1CCN(CC(=O)Nc2ccc(Cl)c(C(F)(F)F)c2)CC1	n	n	n	n	n
COc1ccc(CCN=Cc2c(C)[nH]n(-c3ccc([N+](=O)[O-])cc3)c2=O)cc1OC	n	n	n	u	n
COc1ccc(OC)c2c(C)cc(NCCN3CCOCC3)nc12	n	n	-30	u	n
CCOc1ccccc1CNC(=O)CCC(=O)N1CCSc2ccccc21	n	n	x	n	n
CN1CCc2c(sc3c2C(=O)NC(c2ccc(-c4cccc(Cl)c4)o2)N3)C1 (configuration not stated)	u	n	n	2.2µM	n
CN(C(=O)CSc1nc2ccc(NC(=O)c3cccc(F)c3)cc2s1)c1ccccc1	u	u	x	n	n
COc1ccc2c(c1)CCc1cc(C(=O)N3CCN(c4ccc(N5CCOCC5)nn4)CC3)sc1-2	u	n	-58.3	8.91µM	n
CCCOC(=O)c1ccc(Oc2cn[nH]c2-c2ccc(OC)cc2O)cc1	u	11.2µM[quencher]	n	u	n
Cc1nn(-c2ccccc2)c(N)c1N=Nc1cccc(S(=O)(=O)N2CCOCC2)c1	n	u	n	u	n
CCS(=O)(=O)N1CCc2cc(C(=O)NCc3ccccc3)ccc21	n	n	x	n	n
N#CC1(C#N)C2=C(CCCC2)NC(c2ccccc2)C1(C#N)C#N (configuration not stated)	u	u	n	25µM	x
CC(C)(CNC(=O)c1ccc([N+](=O)[O-])c(Cl)c1)CNC(=O)c1ccc([N+](=O)[O-])c(Cl)c1	n	12.6µM[quencher]	n	u	n
CC(=C\c1ccco1)/C=C1/SC(=S)N(CC(=O)O)C1=O	u	u	n	3.98µM	n
CC(C)n1c(O)c(/C=C2\C=NN=C2c2ccccc2)sc1=S	14µM	u	n	n	n
CCN(CC)c1ccc(NC2CC(=O)N(CCc3ccc(OC)cc3)C2=O)cc1 (configuration not stated)	u	u	n	11µM	n
CC(NC(=O)c1ccccc1)c1nnc(SCC(=O)NC2CCCC2)n1C (configuration not stated)	x	x	n	x	n
COC(=O)[C@H]1C[C@H](OC(=O)NC2CC2)[C@@]2(O)CN(S(=O)(=O)c3ccc(C)cc3)CC2[C@H]1C(=O)OC (some centres not stated)	x	x	x	x	n
SMILES	Tau FP inhib	Tau fluor cs	FBPA coupling cs	Tau ThT inhib	USP1-UAF1 inh
Cc1ccc(-n2[nH]c(C)c(/C=N/n3c(C)nc4ccccc4c3=O)c2=O)cc1	u	n	n	25µM	n
Cc1c(O)ccc(/C=N/Nc2nc(-c3cccnc3)nc3ccccc23)c1O	u	u	n	u	n
COc1ccc(-n2c(SCC(=O)O)nc3sc4c(c3c2=O)CCCC4)cc1	x	x	n	x	n
O=C(CSc1nc2ccc(Cl)cc2[nH]1)Nc1ccc2c(c1)CCC2	12.6µM	u	n	u	n
CCC1=Nc2cc(C(=O)NCC3CCCO3)ccc2Sc2ccc(Cl)cc21 (configuration not stated)	n	n	n	n	n
Nc1ccccc1C(=O)/C=C/c1ccc2c(c1)OCO2	n	n	n	14.1µM!	n
NNC(=O)c1ccc(N2CCc3ccccc32)c([N+](=O)[O-])c1	n	u	n	14µM	n
CC(C)NC(=O)c1ccc(-n2c(-c3ccccc3)cc3c2CCCC3)cc1	u	n	x	n	n
Oc1ccc(/C=N/n2cc(-c3ccccc3)[nH]c2=S)cc1	n	u	n	10µM	n
CN1CCN(C2=C(NS(=O)(=O)c3cccs3)C(=O)c3ccccc3C2=O)CC1	n	n	-31	u	u
O=C(O/N=C1\CCCCC1c1ccc([N+](=O)[O-])cc1[N+](=O)[O-])c1c(F)cccc1F (configuration not stated)	n	u	-31	n	n
O=[N+]([O-])c1ccc(Sc2cccc[n+]2[O-])c2nonc12	u	12.6µM[quencher]	-80.3	5.01µM	u
Cc1nc(NC(=O)c2ccccc2)sc1-c1csc(Nc2cccc(F)c2)n1	u	11.2µM[quencher]	n	7.94µM	x
CCC(CNc1cc(OC)cc2cccnc12)NC1CCCCC1 (configuration not stated)	n	n	n	u	u
CNCc1ccccc1Sc1cccc(O)c1	n	n	n	n	n
CCCOc1ccc(/C(O)=C2/C(=O)C(=O)N(CCCN3CCOCC3)C2c2ccncc2)cc1 (configuration not stated)	u	n	-62.1	u	x
Cc1ccc(S(=O)(=O)/N=C2\C=C(NS(=O)(=O)c3ccccc3)C(=O)c3ccccc32)c(C)c1	x	x	x	x	n
CNC(=S)N(CCc1c(C)[nH]c2ccccc12)Cc1ccco1	n	n	n	n	n
NC(=O)c1c(-c2cccs2)csc1N	n	n	-45	u	n
O=C(CSCc1nc2ccccc2[nH]1)Nc1ccc(Oc2ccccc2)cc1	u	u	n	n	n
CCOc1cc(/C=N/O)ccc1OCc1ccc([N+](=O)[O-])cc1	n	n	n	n	n
C[C@H]1Cc2c(-c3ccccc3)nc3c(c2CO1)CN(S(=O)(=O)c1ccc2c(c1)OCCN2C)CC3	n[11.6 µM]	n[11.6 µM]	n	n[11.5 µM]	x
Cc1nc(NC(=O)c2ccccc2)sc1-c1csc(N)n1	n	u	n	12.6µM	n
CC(/C=C(\NC(=O)c1ccccc1)C(=O)N=Nc1c(O)[nH]c2ccc(C)cc12)=C\c1ccccc1	n	u	n	20µM	n
N#Cc1ccc(-c2ccco2)nc1SCC(=O)c1ccc(Cl)cc1	n	u	n	5.01µM	u
SMILES	Tau FP inhib	Tau fluor cs	FBPA coupling cs	Tau ThT inhib	USP1-UAF1 inh
On1c2c(c3c4nonc4ccc31)CCCC2	u	u	-60	7.9µM	x
COc1ccc(-n2[nH]c(C)cc2=O)cc1	u	u	-31.9	u	u
CC[C@@H]1C(c2ccc(F)cc2)=NN(c2ccc(Br)cc2)[C@H]1C(=O)N1CCOC1=O	n	10µM[quencher]	n	u	n
C=CCC[C@H](Cc1ccc(F)cc1)C(=O)OC[C@@H](NC(=O)[C@H](CC=C)CC(=O)NCCO)C(C)(C)C	x	x	x	x	n
CCCCC1=CC2=C(OC(C)=O)C(=O)C(C)(OC(=O)C3CCCC3)C(=O)C2=CO1 (configuration not stated)	u	u	n	28µM	x
CCOC(=O)/C(C#N)=C1\C(=O)N(Cc2ccccc2)c2ccccc21	u	u	n	35.5µM	n
